{"source": "PubChem BioAssay AID588453", "about": "(National Center for Advancing Translational Sciences (NCATS), 2011)", "note": "Hit rate of the full screen: of about 390,000 compounds, about 4,000 (1%) were called active. Entries that show only a call come without a potency. Roughly 4% stayed inconclusive and do not appear here. Calls come from the whole dose curve; as a rule, active = well fitted inhibition curve with a large enough effect; inconclusive = small, poorly fitted or top-dose-only effect; inactive = no such curve, though single readings can be large or run the other way. This excerpt belongs to a sample that is enriched for actives. Potency is the fitted concentration of half-maximal effect."}
{"biological_target": "Thioredoxin reductase 1, cytoplasmic (Rattus norvegicus) (UniProt O89049)", "sequence (O89049 whole entry, looked up)": "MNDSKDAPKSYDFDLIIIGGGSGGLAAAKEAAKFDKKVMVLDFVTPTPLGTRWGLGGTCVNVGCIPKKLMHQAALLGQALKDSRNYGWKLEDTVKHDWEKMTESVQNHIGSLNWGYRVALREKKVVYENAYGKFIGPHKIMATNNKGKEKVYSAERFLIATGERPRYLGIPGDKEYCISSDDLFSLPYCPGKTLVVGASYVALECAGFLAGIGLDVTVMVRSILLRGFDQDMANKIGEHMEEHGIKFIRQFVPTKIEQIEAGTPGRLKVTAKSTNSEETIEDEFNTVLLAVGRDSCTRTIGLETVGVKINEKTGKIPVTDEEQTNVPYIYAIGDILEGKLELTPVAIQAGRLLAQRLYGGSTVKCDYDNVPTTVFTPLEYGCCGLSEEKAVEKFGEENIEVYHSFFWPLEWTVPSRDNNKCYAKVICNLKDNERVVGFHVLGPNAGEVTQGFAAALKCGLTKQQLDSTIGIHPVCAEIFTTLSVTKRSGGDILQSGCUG", "assay": "qHTS Assay for Inhibitors of Mammalian Selenoprotein Thioredoxin Reductase 1 (TrxR1): qHTS; note: nearly all actives have a fitted effect of over 65% in size", "conditions": "recombinant rTrxR1, NADPH fluorescence consumption, selenite substrate; series mostly up to 114 µM", "summary_of_the_method": "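Rat TrxR1 (90 nM in the dispensed reagent) was pre-reduced with 400 uM NADPH for 5 min at room temperature, then incubated with compound for 15 min. After 400 uM selenite was added, NADPH fluorescence (Ex 340/Em 450 nm) was followed for 8 min.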"}
{"smiles": "COc1cc(OC)c2c(C)cc(=O)oc2c1C(CCN1CCCCC1)c1ccc(N(C)C)cc1", "note": "(stereo unspecified)", "Potency": "inactive"}
{"smiles": "CC(=O)/C(C)=N/O", "Potency": "inactive"}
{"smiles": "O=c1c(NCc2cccs2)nccn1-c1ccccc1", "Potency": "inactive"}
{"smiles": "COc1ccc(Cl)cc1N(C)C(=O)c1cc2c(=O)oc3ccc(C)cc3c2s1", "Potency": "inactive"}
{"smiles": "O=C(COC(=O)[C@H](Cc1ccccc1)NC(=O)c1cccs1)Nc1cc(F)ccc1F", "Potency": "inactive"}
{"smiles": "O=C(CSc1nc2ccccc2nc1Cc1ccccc1)N1CCCCC1", "Potency": "inactive"}
{"smiles": "Cc1ccc(-c2cc(C(=O)NN)n[nH]2)o1", "Potency": "inactive"}
{"smiles": "Cc1ccc(C)c(N2CCN(C(=O)Cc3c(C(=O)O)c(C)cn3C)CC2)c1", "Potency": "inactive"}
{"smiles": "O=C(NCCN1CCN(C(=O)c2cccc([N+](=O)[O-])c2)CC1)C(=O)NCc1ccc(Cl)cc1", "Potency": "inactive"}
{"smiles": "Cc1cc(C)c(NC(=O)CN2C(=O)c3cccnc3Oc3ccc(Cl)cc32)c(C)c1", "Potency": "inactive"}
{"smiles": "COc1ccc([N+](=O)[O-])cc1NC(=O)COC(=O)/C=C/c1ccco1", "Potency": "inactive"}
{"smiles": "Cc1cc2[nH]ncc2cc1NC(=S)NC(=O)c1ccccc1", "Potency": "7.08 µM (active)"}
{"smiles": "COc1ccc(-c2cc(-c3nc(-c4cc(OC)c(OC)c(OC)c4)no3)[nH]n2)c(OC)c1", "Potency": "inactive"}
{"smiles": "ClC/C=C/C[n+]1ccccc1Cl", "Potency": "inactive"}
{"smiles": "CCCCNC(=O)CN1C(=O)NC(Cc2ccccc2)(Cc2ccccc2)C1=O", "Potency": "inactive"}
{"smiles": "Cc1ccc(OCC(=O)c2cc(C)n(Cc3ccco3)c2C)c([N+](=O)[O-])n1", "Potency": "inactive"}
{"smiles": "COc1ccc(Cl)cc1C(=O)NNC(=S)NC(=O)/C=C/c1ccco1", "Potency": "inactive"}
{"smiles": "CN(C)c1ccc(C=Nc2ccc(/C=C/c3ccnc4ccccc34)cc2)cc1", "Potency": "inactive"}
{"smiles": "C=CC1(C)CC(=O)C2(O)C(C)(O1)C(OC(C)=O)C(O)C1C(C)(C)CCC(O)C12C", "note": "(stereo unspecified)", "Potency": "inactive"}
{"smiles": "COc1cccc(C2CC(c3ccccc3)=NN2S(=O)(=O)c2ccccc2)c1OC", "note": "(stereo unspecified)", "Potency": "inactive"}
{"smiles": "Cc1ccc(C)c(S(=O)(=O)c2nnn3c2nc(N2CCOCC2)c2sccc23)c1", "Potency": "inactive"}
{"smiles": "CCCCC(=O)Nc1nnc(S(=O)(=O)N(C)Cc2ccco2)s1", "Potency": "44.7 µM (active)"}
{"smiles": "Cc1cccc(-n2ccnc2SCC(=O)Nc2cc(C(F)(F)F)ccc2Cl)c1", "Potency": "inactive"}
{"smiles": "CCCCOc1ccc(C(=O)NO)cc1", "Potency": "inactive"}
{"smiles": "COc1cc(Cl)c(C)cc1NC(=O)CSc1nnc(CN2CCCC2)o1", "Potency": "inactive"}
{"smiles": "O=C(CCS(=O)(=O)c1ccccc1)N(Cc1cccnc1)c1nc2c(F)cccc2s1", "Potency": "3.98 µM (active)"}
{"smiles": "Cc1cccc(N2CCN(C3=C(c4ccccc4)C(=O)c4ccccc43)CC2)c1C", "Potency": "inactive"}
{"smiles": "CCc1ccc(OCCCn2c(CCCNC(=O)C3CCCCC3)nc3ccccc32)cc1", "Potency": "inactive"}
{"smiles": "COC(=O)c1ccc(NC(=O)CSc2n[nH]c(-c3ccccc3)n2)cc1", "activity change, negative = inhibition": "14.1% [at 57.1 µM] (inactive)"}
{"smiles": "Cc1cccc(Oc2c([N+](=O)[O-])c(=O)n(C)c3ccccc23)c1", "Potency": "3.16 µM (active)"}
{"smiles": "O=C(Nc1ccc2nc(SCCOc3ccccc3)sc2c1)c1ccco1", "Potency": "inactive"}
{"smiles": "O=C(Nc1ccc(Br)cc1)c1ccc(Br)c(S(=O)(=O)NCc2ccccc2)c1", "Potency": "inactive"}
{"smiles": "COc1ccc(-c2nc(CS(=O)CC(=O)NCc3ccccn3)c(C)o2)cc1", "note": "(stereo unspecified)", "Potency": "7.08 µM (active)"}
{"smiles": "COc1ccccc1/C=C/C(=O)OCC(=O)NC1CCCCCC1", "Potency": "inactive"}
{"smiles": "COc1ccc(Cc2nnc(SCC(=O)c3cccc([N+](=O)[O-])c3)n2C)cc1", "Potency": "79.4 µM (active)"}
{"smiles": "O=c1cc(-c2ccccc2)[nH]c2nc(Cl)ccc12", "Potency": "inactive"}
{"smiles": "COc1cccc(OCCn2c(-c3ccc(Br)cc3)nc3ccccc3c2=O)c1", "Potency": "inactive"}
{"smiles": "COc1ccc(N2CCN(C(=O)CSCc3nc(-c4ccccc4Cl)oc3C)CC2)cc1", "Potency": "inactive"}
{"smiles": "COc1ccc(-c2nc(CN3CCN(c4ncccn4)CC3)c(C)o2)cc1C", "Potency": "inactive"}
{"smiles": "Cc1cccc(N2CCN(C(=O)CCn3c(=O)c4cccn4c4cccnc43)CC2C)c1", "note": "(stereo unspecified)", "Potency": "inactive"}
{"smiles": "Cc1ccccc1-c1nc(CS(=O)(=O)CC(=O)N2CCc3ccccc3C2)c(C)o1", "Potency": "7.94 µM (active)"}
{"smiles": "CCC(Sc1nc2n[nH]c(C)c2c(=N)n1-c1ccccc1Cl)C(=O)N(CC)CC", "note": "(stereo unspecified)", "Potency": "inactive"}
{"smiles": "COc1ccc(C(=O)C2CCCN(C(=O)c3cnsn3)C2)c(C)c1", "note": "(stereo unspecified)", "Potency": "inactive"}
{"smiles": "COc1ccc(-c2nc3sc(CCNS(=O)(=O)c4ccc(F)c(C)c4)c(C)n3n2)cc1", "Potency": "inactive"}
{"smiles": "CCN(CC(=O)Nc1ccccc1OC)C(=O)Cn1cnc2ccccc2c1=O", "Potency": "inactive"}
{"smiles": "CCCCCCCC(=O)NC(Nc1ccccc1OC)C(Cl)(Cl)Cl", "note": "(stereo unspecified)", "Potency": "inactive"}
{"smiles": "CC(C)(C)n1ncc2c(=O)n(Cc3ccc(C(=O)c4ccccc4)cc3)cnc21", "Potency": "inactive"}
{"smiles": "O=C(NCCc1ccccc1)c1ccc2c(c1)N(Cc1ccccc1)C(=O)c1ccccc1S2(=O)=O", "Potency": "inactive"}
{"smiles": "COc1ccc(CCn2cc3c(c2-c2ccc(Br)cc2)c(=O)n(C)c(=O)n3C)cc1OC", "Potency": "inactive"}
{"smiles": "COc1cccc(CNC(=O)Cn2c(=O)c3cccn3c3ccc(F)cc32)c1OC", "Potency": "inactive"}
{"smiles": "CCOC(=O)CSc1nnc(-c2ccco2)n1C", "Potency": "22.4 µM (active)"}
{"smiles": "O=C(NC1CC(=O)N(c2ccc(Cl)cc2)C1)C1CCCC1", "note": "(stereo unspecified)", "Potency": "inactive"}
{"smiles": "Cc1ccc(S(=O)(=O)c2nnn3c2nc(N2CCN(c4ccccc4F)CC2)c2cc(Cl)ccc23)cc1C", "Potency": "inactive"}
{"smiles": "CCOc1ccc(CNC(=O)c2cc(-c3ccc(Cl)s3)nc3ccccc23)cc1", "Potency": "inactive"}
{"smiles": "COc1ccc(CCNC(=O)Cn2c(=O)n(-c3ccccc3)c(=O)c3c(C)c(C)sc32)cc1OC", "Potency": "inactive"}
{"smiles": "CCOC(=O)C(=Cc1ccccc1OC)C(=O)OCC", "Potency": "44.7 µM (active)"}
{"smiles": "O=C(CCS(=O)(=O)c1cc(Br)cc2c1N(C(=O)C1CC1)CC2)Nc1ccc(C(F)(F)F)cc1", "Potency": "inactive"}
{"smiles": "O=c1[nH]c2ccccc2n2c(-c3ccccc3)nnc12", "Potency": "0.708 µM (active)"}
{"smiles": "C=C(C)C(=O)O[C@H]1C/C(C)=C\\C(=O)/C=C(\\C)[C@H](O)[C@@H]2OC(=O)C(=C)[C@@H]21", "Potency": "39.8 µM (active)"}
{"smiles": "NS(=O)(=O)c1cccc(NC(=O)COC(=O)/C=C/c2ccco2)c1", "Potency": "inactive"}
{"smiles": "CN1CCN(c2oc(-c3ccc(COc4ccc(Cl)cc4)o3)nc2C#N)CC1", "Potency": "inactive"}
